Data taken from the supplement of paper PMC7411054.
Counter-ions that a name gives are not always drawn.

Each compound was assayed on A549-TP53BP1-CLTA (assay: phenotypically active (imaging signature differs from DMSO and reproducible) at any of 0.3-9 uM (binary (1 = active, 0 = inactive)); higher = active). Conditions: treatment time: 24 h.
Procedure, shortened: (§1)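 Fifteen reporter lines derived from A549, HepG2 and WPMY1 cells by gene editing, carrying BFP for segmentation plus GFP and RFP/FusionRed markers, were exposed to 0.3, 1, 3 or 9 µM for 24 h in four wells each and imaged live. Live-cell features from each well were normalised to solvent control wells. A well set counted as deviating when ≥3 of 4 wells lay beyond the 95th percentile of control Euclidean distances, and as reproducible when the median replicate Pearson correlation exceeded the 95th percentile of non-replicates. Phenotypic activity was assigned only when both criteria were met.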

Phenotypically active, active:
OC[C@H]1O[C@@H](n2cnc3c(NCc4ccco4)ncnc32)[C@H](O)[C@@H]1O [Kinetin riboside] 1
N#Cc1c(C2CCNCC2)cc(-c2c(O)cccc2OCC2CC2)nc1N 1
C=CC(=O)Nc1cccc(Nc2nc(Nc3ccc(OCCOC)cc3)ncc2F)c1 1
COc1cc(N2CCC(N3CCN(C)CC3)CC2)ccc1Nc1ncnc(Nc2ccccc2S(=O)(=O)C(C)C)n1 1
Fc1ccccc1CNCc1ccc(-c2ccnc3[nH]ccc23)cc1 [OXA 06 dihydrochloride] 1
C[C@H]1COCCN1c1cc(C2(S(=O)(=O)C3CC3)CC2)nc(-c2ccc(NC(=S)NCCO)cc2)n1 1

These compounds were tested on A549-TUBA1B-RELA in the same assay as above. Conditions: treatment time: 24 h.
Procedure, shortened: as §1

Phenotypically active, active:
Nc1nc(Cl)nc2c1ncn2[C@@H]1O[C@H](CO)[C@@H](O)[C@@H]1F [clofarabine] 1
Cc1nc(Nc2ncc(C(=O)Nc3c(C)cccc3Cl)s2)cc(N2CCN(CCO)CC2)n1 [dasatinib] 1
O=C(NCc1cccc(O)c1)Nc1nc(-c2ccncc2)cs1 [RKI 1447 dihydrochloride] 1
CC(C)n1nc(-c2cc3cc(O)ccc3[nH]2)c2c(N)ncnc21 1
COc1ccc(-c2ccc3ncc4c(c3c2)n(-c2ccc(N3CCNCC3)c(C(F)(F)F)c2)c(=O)n4C)cn1 1
CC(C)(C)c1cnc(CSc2cnc(NC(=O)C3CCNCC3)s2)o1 1
O=C(O)c1ccc(Nc2ncc3c(n2)-c2ccc(Cl)cc2C(c2c(F)cccc2F)=NC3)cc1 1
COc1ccc(S(=O)(=O)N(C(C)=O)c2ccccc2/C=C/c2cc[n+]([O-])cc2)cc1 1
CC(C)(C)Nc1nc(Nc2ccc(C(N)=O)cc2)cc(N)c1C#N 1
Nc1cccc(-c2cc3c(Oc4cccc(O)c4)ncnc3[nH]2)c1 1
c1ccc2c(c1)Cc1c(Nc3ccc4c(c3)OCCO4)n[nH]c1-2 1
Cc1c(NC(=O)OC[C@@H]2COCCN2)cn2ncnc(Nc3ccc4c(cnn4Cc4cccc(F)c4)c3)c12 1
CCC(=O)N1CCN(c2ccc(-n3c(=O)ccc4cnc5ccc(-c6cnc7ccccc7c6)cc5c43)cc2C(F)(F)F)CC1 [Torin 1] 1
COc1c(Nc2cc(C)[nH]n2)nc(Sc2ccc(S(=O)(=O)Cc3cccc([N+](=O)[O-])c3F)cc2F)nc1N1CCOCC1 [Centrinone] 1
COc1cc2c(NC3CCN(C(C)C)CC3)nc(N3CCC(F)(F)CC3)nc2cc1OCCCN1CCCC1 1
CC(=O)c1c(C)c2cnc(Nc3ccc(N4CCNCC4)cn3)nc2n(C2CCCC2)c1=O 1
CN1c2ccccc2C(=O)N2CCc3c([nH]c4ccccc34)[C@H]21 [Evodiamine] 1
CO[C@H]1C=CC=C(C)C(=O)NC2=CC(=O)C(NCCN(C)C)=C(C[C@@H](C)C[C@H](OC)[C@H](O)[C@@H](C)C=C(C)[C@@H]1OC(N)=O)C2=O [17-DMAG hydrochloride] 1
Cc1noc(C)c1-c1cc(O)cc(C(O)c2ccccc2)c1 (stereo not given) 1
O=C(Nc1ccc(-c2ccnc(Nc3ccc(N4CCOCC4)cc3)n2)cc1)[C@@H]1CCCN1 1
NC1(C(=O)N[C@@H](CCO)c2ccc(Cl)cc2)CCN(c2ncnc3[nH]ccc23)CC1 1
NC(=O)Nc1cc(-c2cccc(F)c2)sc1C(=O)N[C@H]1CCCNC1 [AZD 7762 hydrochloride] 1
COc1cc2nc(-c3cc(F)ccc3O)nc(N[C@@H]3CNC[C@H]3C(C)(C)O)c2cc1OC 1
Cc1c[nH]c2nccc(Oc3c(F)cc(Nc4cc(Cl)nc(N)n4)cc3F)c12 1
C[C@H]1[C@H]2CC[C@H]3[C@@H]4CC=C5C[C@@H](N(C)C)CC[C@]5(C)[C@H]4CC[C@]23CN1C [Conessine] 1
CON(C)C(=O)N1N=C(c2cc(F)ccc2F)S[C@@]1(CCCN)c1ccccc1 [ARRY 520 trifluoroacetate] 1
CC[C@H](CO)Nc1nc(NCc2ccc(-c3ccccn3)cc2)c2ncn(C(C)C)c2n1 1
Oc1cccc(-c2nc(N3CCOCC3)c3oc4ncccc4c3n2)c1 [PI 103 hydrochloride] 1
COc1cc(/C=C/c2ccc(OC)cc2OC)cc(OC)c1 1
COc1cc2c(cc1-c1c(C)noc1C)ncc1[nH]c(=O)n([C@H](C)c3ccccn3)c12 [I-BET 151 dihydrochloride] 1
COc1cccc(-c2cc(F)ccc2[C@H]2Cc3nc(N)nc(C)c3C(=O)N2)n1 1
COc1cc(C(=O)NC2CCN(C)CC2)c(F)cc1Nc1ncc2c(n1)N(C1CCCC1)CC(F)(F)C(=O)N2C [TAK 960 hydrochloride] 1
CC[C@]1(O)C[C@@H]2CN(CCc3c([nH]c4ccccc34)[C@@](C(=O)OC)(c3cc4c(cc3OC)N(C=O)[C@H]3[C@@](O)(C(=O)OC)[C@H](OC(C)=O)[C@]5(CC)C=CCN6CC[C@]43[C@@H]65)C2)C1 [vincristine] 1
OC[C@H]1O[C@@H](n2cnc3c(NCc4ccco4)ncnc32)[C@H](O)[C@@H]1O [Kinetin riboside] 1
N#Cc1c(C2CCNCC2)cc(-c2c(O)cccc2OCC2CC2)nc1N 1
C=CC(=O)Nc1cccc(Nc2nc(Nc3ccc(OCCOC)cc3)ncc2F)c1 1
COc1cc(N2CCC(N3CCN(C)CC3)CC2)ccc1Nc1ncnc(Nc2ccccc2S(=O)(=O)C(C)C)n1 1
Fc1ccccc1CNCc1ccc(-c2ccnc3[nH]ccc23)cc1 [OXA 06 dihydrochloride] 1
C[C@H]1COCCN1c1cc(C2(S(=O)(=O)C3CC3)CC2)nc(-c2ccc(NC(=S)NCCO)cc2)n1 1
